PGK inhibitor = qHTS Assay to Find Inhibitors of Phosphoglycerate Kinase | PGK/GAPDH coupled, Kinase-Glo luminescence, 60 min | 380,000 tested, 0.043% active | Potency, µM (titrated, usually from 57.5 µM), usual class: inhibitors | Phosphoglycerate kinase, glycosomal (Trypanosoma brucei brucei), P07378 | AID 602233, 2012; also: nearly all actives have a fitted effect of over 60% in size
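Luminescent ATP detection (Kinase-Glo Plus) follows a 60-minute room-temperature incubation, with wells lacking PGK as controls. Buffer: 100 mM TEA (pH 7.6), 5 mM MgCl2, 0.01% Tween-20. Coupling enzyme GAPDH (100 nM final) supplies unstable 1,3-BPG in-well.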
Pol eta inh-1 = qHTS for Inhibitors of Polymerase Eta | recombinant Pol eta, fluorescent DNA replication assay | DNA polymerase eta (Homo sapiens), Q9Y253 | 390,000 tested, 1.2% active | Potency, µM (series often up to 114 µM), usual class: inhibitors | AID 588591, 2011
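Fluorescent replication assay: 50 nM final substrate added after a 15 min room-temperature compound preincubation with 10 nM enzyme. Signal taken at 0 min and again at 10 min.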
Pol iota inh = qHTS for Inhibitors of Polymerase Iota; 390,000 tested, 1% active; Potency, µM (titrated, usually from 115 µM), usual class: inhibitors; DNA polymerase iota (Homo sapiens), Q9UNA4; Pol iota fluorescent replication assay, 10 min
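Pol iota at 10 nM preincubated 15 min with compounds at room temperature; reaction started with fluorescent substrate, 50 nM final. Fluorescence read kinetically at 0 and 10 min; buffer-only wells as negative control.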
POLB inh = qHTS Assay for Inhibitors of DNA Polymerase Beta; P06746; Pol beta primer extension/strand displacement, fluorescence kinetic; Potency, µM (top dose mostly 114 µM), most hits filed as inhibitors; 340,000 tested, 1.3% active; AID 485314, 2010
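Curves were derived by four-parameter Hill fits of normalized qHTS data. The kinetic fluorescent primer-extension read was taken at 0 and 10 min after 50 nM substrate, following a 15 min room-temperature preincubation of 10 nM enzyme with compounds.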
FEN1 inh-1 = qHTS Assay for the Inhibitors of Human Flap endonuclease 1 (FEN1) | P39748 | Recombinant FEN1 flap cleavage, fluorescence, 15 min | Potency, µM (titrated, usually from 114 µM), hits mostly inhibitors | 390,000 tested, 0.35% active | AID 588795, 2011; also: nearly all actives have a fitted effect of over 65% in size
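Reaction started by adding substrate (50 nM final) to 10 nM enzyme after 15 min room-temperature compound preincubation. Reads at 0 and 15 min, with data normalized and fitted to a four-parameter Hill equation.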
Pol kappa inh-1 = qHTS for Inhibitors of Polymerase Kappa. DNA polymerase kappa (Homo sapiens), Q9UBT6. Potency, µM (titrated, usually from 107 µM), actives largely listed as inhibitors. purified Pol kappa, fluorescent DNA synthesis assay, 10 min. AID 588579, 2011. 400,000 tested, 0.53% active
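Kinetic fluorescence screen: compound preincubated 15 min RT with 10 nM enzyme; 50 nM substrate (final) initiates; reads at 0/10 min.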
PGK validate = qHTS for inhibitors of Phosphogylcerate Kinase: Hit Validation Screen | shares compounds with Pol kappa inh-1 | TbPGK coupled GAPDH assay, Kinase-Glo luminescence | Potency, µM (top dose mostly 57.5 µM), actives largely listed as inhibitors | 500 tested, 79% active | AID 686980, 2013; also: nearly all actives have a fitted effect of over 65% in size
POLI cherry-pick = qHTS for Inhibitors of Polymerase Iota: Confirmatory Assay for Cherry-picked Compounds. shares compounds with Pol kappa inh-1. AID 720496, 2013. Potency, µM, actives largely listed as inhibitors. Pol iota primer extension, TAMRA/BHQ fluorescence. 1,500 tested, 77% active
Pol kappa inh-2 = qHTS for Inhibitors of Polymerase Kappa: Confirmatory Assay for Cherry-picked Compounds; purified Pol-kappa, fluorescent strand-displacement substrate; 920 tested, 76% active; shares compounds with Pol eta inh-1; Potency, µM, usual class: inhibitors; AID 720501, 2013
Pol eta inh-2 = qHTS for Inhibitors of Polymerase Eta: Confirmatory Assay for Cherry-picked Compounds; 2,600 tested, 64% active; AID 720502, 2013; Potency, µM, most hits filed as inhibitors; Pol eta primer extension, TAMRA/BHQ fluorescence, 10 min; shares compounds with Pol eta inh-1
FEN1 inh-2 = qHTS Assay for the Inhibitors of FEN1: Confirmatory Assay for Cherry-picked Compounds | shares compounds with FEN1 inh-1 | FEN1 flap cleavage, TAMRA/BHQ2 fluorogenic DNA substrate | Potency, µM, actives largely listed as inhibitors | 880 tested, 79% active; also: nearly all actives have a fitted effect of over 60% in size
Numbers stand for hits; - = inactive; ? = inconclusive; . = no result shown. Rows were chosen to be rich in hits. Some 2.4% of all compounds tested hit in one or more screens of this group. Calls follow the shape of the dose curve; as a rule, active = well fitted curve in the direction sought with a large enough effect; inconclusive = small, poorly fitted or top-dose-only effect, or another doubt; inactive = no such curve, though single readings can be large; an effect the other way counts as inactive or inconclusive.

SMILES	PGK inhibitor	Pol eta inh-1	Pol iota inh	POLB inh	FEN1 inh-1	Pol kappa inh-1	POLI cherry-pick	Pol eta inh-2	FEN1 inh-2	others
O=S(=O)(c1ccc(-c2cc(C(F)(F)F)on2)s1)N1CCN(c2cccc(Cl)c2)CC1	-	-	-	-	-	-	.	.	.
N#CC(C#N)=C1C=C2C=C(N3CCCCCC3)CCC2CC1 (stereo unspecified)	.	50µM	45µM	40µM	?	?	42	17	67
Cc1ccc([C@H]2C(C(=O)O)=CC[C@@H](c3ccc(C(C)C)cc3)N2S(=O)(=O)c2ccc(C)cc2)cc1	-	?	?	.	-	-	.	.	.
Cc1cc(C)c(Nc2cc(S(=O)(=O)O)c(N)c3c2C(=O)c2ccccc2C3=O)c(C)c1	?	18µM	?	20µM	56µM	?	.	?	.	PGK validate=29µM;Pol kappa inh-2=34
N[C@@H](COC(c1cccc(F)c1)c1ccccc1OCc1ccccc1)C(=O)O (stereo partly specified)	.	.	.	.	.	-	.	.	.
N=C1/C(=C\c2ccc(-c3cccc(C(=O)O)c3)o2)C(=O)N=C2SC=C(c3ccccc3)N12	?	8.9µM	20µM	20µM	32µM	40µM	30	9.5	67
COC(=O)C1=COC(OC2OC(CO)C(O)C(O)C2O)C2C1C=CC2(O)CO (stereo unspecified)	?	18µM	40µM	20µM	-	35µM	34	27	?	PGK validate=8.2µM
O=C1NC(=Nc2ccccc2)S/C1=C\C=C\c1ccco1	-	10µM	11µM	2.5µM	?	20µM	38	27	.
c1ccc(-c2ccc(-c3csc4ncnc(Sc5nnnn5-c5ccccc5)c34)cc2)cc1	.	.	-	.	-	-	.	.	.
COc1ccc2nc(C)cc(N/N=C/c3cccc(OC)c3O)c2c1	-	?	?	?	14µM	79µM	30	27	9.5	Pol kappa inh-2=?
CCOC(=O)c1c2c3c(cccc3[nH]c1=O)C(=O)c1ccccc1-2	-	?	-	-	-	-	.	.	.
CCN(c1ccccc1)S(=O)(=O)c1cc(C(=O)O)ccc1C	-	13µM	?	13µM	-	-	7.5	9.5	?	Pol kappa inh-2=5.3
CCOC(=O)C1=C(C)N=c2s/c(=C\c3ccc(O)c([N+](=O)[O-])c3)c(=O)n2C1c1ccccc1OC (stereo unspecified)	-	-	?	-	-	-	.	.	.
Cc1cccc(N(C)S(=O)(=O)c2nnc(NC(=O)C(C)Oc3ccccc3)s2)c1 (stereo unspecified)	-	-	-	-	-	-	.	.	.
CCN(C(=O)Cn1nnc2sc3c(c2c1=O)CCC(C(C)(C)C)C3)c1cccc(C)c1 (stereo unspecified)	.	.	-	-	-	-	.	.	.
O=c1c(O)cccc2cc(O)c(O)c(O)c12	0.79µM	-	?	0.16µM	?	0.89µM	27	19	24	PGK validate=0.26µM;Pol kappa inh-2=24
C=CCN1C(=O)/C(=C2/Sc3ccccc3N2CCCS(=O)(=O)O)SC1=S	-	3.2µM	?	45µM	?	?	?	38	.
COC1=C(Br)C(=O)c2nc(C)ccc2C1=O	?	14µM	.	.	.	.	27	30	.	Pol kappa inh-2=19
Cc1ccc2c(c1)C(=O)OC(C(=O)Nc1ccccc1C(=O)O)C2 (stereo unspecified)	-	-	-	-	-	-	.	.	.
N#CCC(=O)Nc1ccc(C(=O)OCC(=O)N2CCN(C(=O)c3ccco3)CC2)cc1	-	?	45µM	.	-	45µM	?	?	.
O=c1[nH]c(COc2ccccc2)nc2ccccc12	-	-	-	-	-	-	.	.	.
CC(C)(C)c1ccc(C(=O)N2CC(=O)Nc3ccc(F)cc3C2c2ccc(F)cc2)cc1 (stereo unspecified)	-	-	-	-	-	-	.	.	.
CCCCOC(=O)c1c(C)oc2c1cc(NS(=O)(=O)c1cc(OC)ccc1OC)c1ccccc12	-	-	-	-	-	-	.	.	.
Oc1ccc(NCc2ccccc2OCc2ccc(Cl)cc2)cc1	-	-	?	?	-	?	.	?	.
CCN(CC)C(=O)CSc1nc(-c2ccccc2)cc(-c2ccc(OC)cc2)c1C#N	-	-	-	-	-	-	.	.	.
SMILES	PGK inhibitor	Pol eta inh-1	Pol iota inh	POLB inh	FEN1 inh-1	Pol kappa inh-1	POLI cherry-pick	Pol eta inh-2	FEN1 inh-2	others
O=C1c2cccc3cc([N+](=O)[O-])cc(c23)C(=O)N1CCN1CCCC1	-	-	20µM	14µM	14µM	79µM	19	.	11
COc1ccc(C2Nc3ccccc3C(=O)N2c2ccc(Cl)cc2)cc1COc1ccc(NC(C)=O)cc1 (stereo unspecified)	.	.	-	.	-	-	.	.	.
O=C(CSc1nc2ccccc2n1CCc1ccccc1)c1ccc(O)c(O)c1	7.9µM	3.2µM	2.8µM	0.5µM	56µM	?	3	3	67	PGK validate=1.5µM
NC(N)=NS(=O)(=O)c1ccc(NC(=S)NC(=O)/C=C/c2ccco2)cc1	-	-	?	-	-	-	.	.	.
O=C1Nc2ccc(S(=O)(=O)N(CCO)CCO)c3cccc1c23	-	-	-	-	-	-	.	.	.
COc1ccc(-c2nc3sc(CCNC(=O)c4ccc(C(C)(C)C)cc4)c(C)n3n2)cc1	-	-	-	-	-	-	.	.	.
CCN(CCCNc1cc2c(c(N)c1S(=O)(=O)O)C(=O)c1ccccc1C2=O)c1ccccc1	?	25µM	.	.	.	.	67	76	?	Pol kappa inh-2=?
